MITF primary – blocks human microphthalmia-associated transcription factor. O75030. AlphaScreen MITF homodimerization, bead proximity signal. inhibition, % at 2.6 µM. hit rate 0.91% among 650,000. AID 1259374; in the data active means inhibition above about 50%;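 further: 0% = vehicle wells with protein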
GPR151 ag – activates the human receptor GPR151 | PathHunter beta-arrestin GPR151 cells, luminescence | activation, % at 11.2 µM | hit rate 1% among 650,000 | Q8TDV0; in the data active means activation above about 4.9%;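 further: 0% = median of compound wells and 100% = cells with positive control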
FBW7 activator – human FBW7 E3 ligase activation, primary screen | Q969H0 | hit rate 0.13% among 650,000 | AID 1259310 | AlphaScreen FBW7–phospho-cyclin E peptide binding, activator screen | normalized activity (activation), % at 26.1 µM; in the data active means normalized activity above about 1.9%;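 further: purified mutant Fbw7 with reduced substrate affinity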
TEAD-YAP block – TEAD-YAP interaction inhibition. AID 1259422. HEK-TIYL cells, TEAD-Gal4/YAP UAS-luciferase luminescence. hit rate 1.4% among 640,000. inhibition, % at 9.12 µM; in the data active means inhibition above about 32%;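 further: 0% = median of test compound wells and 100% = reference inhibitor wells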
The depositor's hits bear a star. Sampled rows, rich in hits. Any-hit rate of the full collection: about 3.4%.

SMILES | MITF primary | GPR151 ag | FBW7 activator | TEAD-YAP block
COc1cccc(C(=O)/C=C/Nc2cccc(O)c2)c1 | 17 | -9 | 1 | 97*
O=C(NCCc1ccc(O)cc1)c1ccc2nc(Nc3ccc(-n4ccnc4)cc3)sc2c1 | 2 | 2 | 0 | 3
Cc1ccc(S(=O)(=O)Nc2ccccc2C(=O)Nc2ccc(-c3nc4ccc(C)cc4s3)cc2)cc1 | 5 | -1 | 1 | -3
CCC(C)OC(=O)C1=C(C)NC(=O)CC1c1c(F)cccc1Cl (configuration not stated) | -3 | 0 | 0 | -6
CCOC(=O)c1sc(N)c(C#N)c1CSc1nnc(-c2ccc(OC)c(OC)c2)o1 | -2 | -1 | 0 | 44*
CCCC(=O)NCCn1ncc2c(=O)n(Cc3ccc(F)cc3)cnc21 | -3 | -1 | 0 | -4
COc1ccccc1-c1nnc2sc(-c3cc4ccccc4o3)nn12 | -19 | 0 | 0 | 53*
Cc1ccc(S(=O)(=O)Nc2ccccc2C(=O)Nc2ccc([N+](=O)[O-])cc2)cc1 | 19 | 1 | 0 | 63*
CN1CCN(C(=O)c2ccc(-c3nc(Nc4ccccc4)c4ncn(-c5ccsc5)c4n3)cc2)CC1 | -8 | 0 | 0 | 23
CC1=NN(c2cccc(C(=O)O)c2)C(=O)/C1=C\c1ccc(-c2ccc(Cl)c(C(=O)O)c2)o1 | 74* | 3 | -1 | 9
COc1cc(NC(=O)c2cccc(-c3ccc(N4CCOCC4)nc3)n2)cc(OC)c1OC | 18 | 2 | 0 | 34*
Cc1ccc2oc(-c3ccc(Cl)c(N)c3)nc2c1 | 7 | -10 | 0 | 68*
Cc1ccc(Cn2c(CN(C)Cc3ccccc3)nc3c2c(=O)n(C)c(=O)n3C)cc1 | -18 | 0 | 0 | -5
COC(=O)Cc1nc(NCc2ccccc2)c2c(C)c(C)sc2n1 | 8 | 1 | 1 | 67*
Cc1cc(C)c(C(N)=O)c(SCC(=O)c2ccccc2)n1 | -6 | 1 | 0 | -24
Nc1ccc2oc(-c3cc(Cl)ccc3Br)nc2c1 | -4 | 1 | 0 | 48*
CCCNC(=O)CCS(=O)(=O)c1ccc2c(c1)n(C)c(=O)c(=O)n2C | 7 | -1 | 0 | 0
O=[N+]([O-])c1ccc2nc(CCCc3nc4ccc([N+](=O)[O-])cc4[nH]3)[nH]c2c1 | 5 | -1 | 0 | 13
Cc1nn(C(C)C(=O)NCCCOC(C)C)c(=O)c2cc3sccc3n12 (configuration not stated) | -1 | 0 | 0 | -1
COC(=O)C1=CN(Cc2ccc(Cl)cc2)C=C(C(=O)OC)C1c1cccs1 | -3 | -2 | 0 | 0
C=C1/C(=C\C=C2/CCCC3(C)[C@@H]([C@H](C)CCCC(C)(C)O)CC[C@@H]23)C[C@@H](O)C[C@@H]1O (some centres not stated) | -2 | 0 | 0 | 37*
COc1ccc(C2CC(=O)c3c([nH]c(C(=O)OCCSC)c3C)C2)cc1OC (configuration not stated) | 18 | 2 | 0 | 44*
Cc1ccc2sc(-c3ccc(NC(=O)/C=C\C(=O)O)cc3)nc2c1 | 5 | -6 | 0 | 90*
CCCCOc1ccc(N2C(=O)CC(N3CCN(C)CC3)C2=O)cc1 (configuration not stated) | 10 | 0 | 0 | -4
Cc1ccc(C(C)C)c(OCC(=O)N/N=C/c2ccc[nH]2)c1 | -9 | -1 | 0 | -1
SMILES | MITF primary | GPR151 ag | FBW7 activator | TEAD-YAP block
N#C/C(=C\c1ccc(N2CCOCC2)cc1)c1[nH]nc(N)c1C#N | 18 | -2 | 0 | 39*
O=c1oc(-c2cccs2)nc2ccc(Cc3ccc4nc(-c5cccs5)oc(=O)c4c3)cc12 | 16 | -1 | 0 | 1
CC(=O)Nc1ccc(Nc2nc(Nc3ccccn3)nc3c2ncn3-c2ccsc2)cc1 | -3 | -1 | 0 | 45*
COCCOC(=O)c1c(C)oc2cc(C)c(NS(=O)(=O)c3cccs3)cc12 | 11 | 3 | 0 | 21
OCCNc1nc(Nc2ccncn2)nc2c1ncn2Cc1ccc(C(F)(F)F)cc1 | 17 | -1 | 3.1* | -12
CC(C)(C)n1nc2c(c1NC(=O)c1c(F)cccc1F)CS(=O)C2 (configuration not stated) | -5 | 0 | 0 | 10
O=C(NC1CC1)c1ccc(-c2nc(NCCN3CCOCC3)c3ncn(-c4ccccc4)c3n2)cc1 | -2 | 0 | 0 | 67*
O=C1CC(c2ccc(Cl)cc2)CC2=C1C(c1ccc3c(c1)OCO3)Nc1ccccc1N2 (configuration not stated) | 20 | -1 | 1 | 8
COc1ccc(C=Nc2ccc(S(N)(=O)=O)cc2)cc1O | 3 | 0 | 0 | -3
CCCCCC(=O)N/N=C(/C)c1ccc(NC(=O)c2cccs2)cc1 | 0 | -2 | 0 | -56
Cn1c(Nc2nc(NCCc3ccc(O)cc3)c3ncn(C4CCCCC4)c3n2)nc2ccccc21 | 3 | -1 | 0 | 35*
Cn1cnnc1SCC(=O)Nc1ccc(C(N)=O)cc1 | 10 | -1 | 0 | 33*
O=C(Nc1cccc2ccccc12)c1ccccc1C(=O)c1ccc(Cl)c([N+](=O)[O-])c1 | 7 | 2 | 0 | 1
CC(=O)c1c(C)[nH]c(C(=O)Nc2ccc(C)cn2)c1C | 1 | -1 | 0 | 53*
COCCn1c(C)cc(C(=O)COC(=O)c2ccc[nH]c2=O)c1C | 2 | 0 | 0 | 62*
O=C(O)CCc1ccc(-c2ccc(Br)cc2)o1 | 56* | -2 | 0 | -4
COc1cc(S(=O)(=O)N2c3ccccc3CC2C)ccc1Br (configuration not stated) | 4 | 0 | 0 | -4
COCC1CCCCN1C(=O)c1cc(COc2ccc3ncccc3c2)on1 (configuration not stated) | 1 | 2 | 0 | 42*
N#CC1=C(N)Oc2c(ccc3cccnc23)C1c1ccccc1F (configuration not stated) | 2 | -1 | -1 | 58*
CCc1ccccc1NS(=O)(=O)c1ccc(F)c(OC)c1 | 6 | 0 | 0 | 8
COc1ccc(CC(=O)n2nc(N)c3cc4ccc(OC)cc4nc32)cc1 | 7 | 1 | 0 | 41*
O=C(CCc1ccncc1)NCCN1Cc2ccccc2OC(c2ccccc2F)C1 (configuration not stated) | -4 | -1 | 0 | 11
CC(=O)c1cccc(-c2nc(NCCc3ccc(O)cc3)c3ncn(-c4ccsc4)c3n2)c1 | 7 | 2 | 0 | 82*
CC(C)OC(=O)c1sc2nc(-c3ccccc3)ccc2c1N | -2 | 4 | 0 | 84*
CCOC(=O)C1=C(N)n2c(s/c(=C/c3cccs3)c2=O)=C(C(=O)OCC)C1c1cccs1 (configuration not stated) | 1 | 0 | 0 | 41*
SMILES | MITF primary | GPR151 ag | FBW7 activator | TEAD-YAP block
CSCc1ccc(C(=O)NC2CCCCCC2)cc1 | -4 | -6 | 0 | 47*
CCOc1ccc(C2Oc3ccc(Br)cc3C=C2[N+](=O)[O-])cc1OCC (configuration not stated) | 29 | -1 | 0 | 41*
CC[n+]1c(/C=C2\Sc3ccccc3N2CCO)ccc2cc(C)ccc21 | 10 | 1 | 0 | 53*
CCC/C=N/NC(=O)c1cccc(O)c1 | 9 | -2 | 0 | 34*
CC(=O)Nc1ccc(-c2nc3ccc(NC(C)=O)cc3s2)cc1 | -15 | 2 | 1 | -50
CC(C)c1ccc2oc(-c3cccc(NC(=O)c4cc5ccccc5o4)c3)nc2c1 | 30 | -1 | 0 | -41
COc1ccccc1C(=O)Nc1c2c(nn1-c1ccc([N+](=O)[O-])cc1)CSC2 | 9 | -2 | 0 | 12

Screening results from PubChem.
